“And” between values parts separate entries of the source, which are not always exact repeats. Identical values can stand only once. About 2,000 (36%) of roughly 5,500 compounds were called active. Inconclusive results (about 18%) are left out. Cut-off read from the data, not from the text of the source: active = normalized growth mostly below about 0.91 (no sharp cut-off); inconclusive = no clear call, values can overlap the other calls; inactive = mostly above about 0.92. The list shows a part of the results.
Test: chemical genetic growth profiling, strain panel (AID 1159580);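 note: tested at 20 µM; growth read once vehicle control cultures reached saturation at 30 °C; 1 = growth at the plate median or of vehicle wells; lower values mean less growth of the strain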
Conditions: S. cerevisiae deletion strains, growth OD

Measured: normalized growth

COc1cc(Cc2cnc(N)nc2N)cc(OC)c1OC
inactive: locus YAL013W, strain DEP1, stronger effect = lower value 1 and 1.03 | locus YAL021C, strain ccr4, stronger effect = lower value 1.02 | locus YAL026C, strain drs2, stronger effect = lower value 1.01 | locus YAL030W, strain snc1, stronger effect = lower value 1.01 | locus YAL040C, strain CLN3, stronger effect = lower value 0.987 | locus YBL061C, strain skt5, stronger effect = lower value 1.01 | locus YBR009C, strain hhf1, stronger effect = lower value 1.01 | locus YBR021W, strain FUR4, stronger effect = lower value 0.977 | locus YBR023C, strain chs3, stronger effect = lower value 1.01 | locus YBR171W, strain sec66, stronger effect = lower value 1.02 | locus YBR229C, strain ROT2, stronger effect = lower value 0.998 | locus YBR231C, strain swc5, stronger effect = lower value 1.01 | locus YBR279W, strain paf1, stronger effect = lower value 1.02 | locus YCL011C, strain gbp2, stronger effect = lower value 1.02 | locus YCL016C, strain dcc1, stronger effect = lower value 1.02 | locus YCL029C, strain bik1, stronger effect = lower value 0.982 | locus YCL061C, strain MRC1 (second series), stronger effect = lower value 0.992 | locus YCL069W, strain vba3, stronger effect = lower value 1.02 | locus YCR088W, strain abp1, stronger effect = lower value 1.02 | locus YDL005C, strain med2, stronger effect = lower value 1.02 | locus YDL035C, strain GPR1, stronger effect = lower value 1.03 | locus YDL040C, strain nat1, stronger effect = lower value 1.01 | locus YDL074C, strain BRE1, stronger effect = lower value 0.993 | locus YDL101C, strain DUN1, stronger effect = lower value 0.99 | locus YDL134C, strain PPH21, stronger effect = lower value 0.986 | locus YDL185W, strain tfp1, stronger effect = lower value 0.987 | locus YDL192W, strain arf1, stronger effect = lower value 0.99 | locus YDR001C, strain nth1, stronger effect = lower value 1.01 | locus YDR069C, strain doa4, stronger effect = lower value 1.03 | locus YDR101C, strain arx1, stronger effect = lower value 0.986 | locus YDR137W, strain rgp1, stronger effect = lower value 1.02 | locus YDR150W, strain NUM1, stronger effect = lower value 1 | locus YDR159W, strain sac3, stronger effect = lower value 0.977 | locus YDR162C, strain NBP2, stronger effect = lower value 1 | locus YDR195W, strain ref2 1 | locus YDR297W, strain sur2, stronger effect = lower value 1.01 | locus YDR318W, strain mcm21, stronger effect = lower value 0.99 | locus YDR334W, strain swr1, stronger effect = lower value 1.02 | locus YDR335W, strain msn5, stronger effect = lower value 1.02 | locus YDR363W, strain ESC2, stronger effect = lower value 0.991 | locus YDR388W, stronger effect = lower value 0.987 | locus YDR392W, strain spt3, stronger effect = lower value 0.984 | locus YDR502C, strain sam2, stronger effect = lower value 0.998 | locus YEL003W, strain gim4, stronger effect = lower value 1.02 | locus YEL037C, strain rad23, stronger effect = lower value 1.01 | locus YEL061C, strain CIN8 (second series), stronger effect = lower value 1.01 | locus YEL061C, strain CIN8, stronger effect = lower value 0.997 | locus YER002W, strain NOP16, stronger effect = lower value 0.968 | locus YER015W, strain faa2, stronger effect = lower value 1.02 | locus YER016W, strain bim1, stronger effect = lower value 1.01 | locus YER110C, stronger effect = lower value 0.988 | locus YER111C, strain swi4, stronger effect = lower value 1.03 | locus YER155C, strain BEM2 (second series), stronger effect = lower value 0.991 | locus YER155C, strain BEM2, stronger effect = lower value 0.989 | locus YER167W, strain BCK2, stronger effect = lower value 1.01 | locus YFR010W, strain ubp6, stronger effect = lower value 1.01 | locus YGL078C, strain dbp3, stronger effect = lower value 0.992 | locus YGL086W, strain mad1, stronger effect = lower value 1.01 | locus YGL167C, strain pmr1, stronger effect = lower value 1.02 | locus YGL173C, strain kem1, stronger effect = lower value 1.02 | locus YGL227W, strain vid30, stronger effect = lower value 1.01 | locus YGL240W, strain doc1, stronger effect = lower value 1.01 | locus YGL248W, strain PDE1, stronger effect = lower value 1 | locus YGL253W, strain hxk2, stronger effect = lower value 1.01 | locus YGR078C, strain PAC10, stronger effect = lower value 1.01 | locus YGR135W, strain pre9, stronger effect = lower value 0.985 | locus YGR229C, strain SMI1, stronger effect = lower value 1.04 | locus YGR252W, strain gcn5, stronger effect = lower value 1.07 | locus YHR013C, strain ard1, stronger effect = lower value 1.01 | locus YHR027C, strain rpn1, stronger effect = lower value 1.01 | locus YHR030C, strain SLT2, stronger effect = lower value 0.999 and 0.966 | locus YHR079C, strain IRE1 (second series), stronger effect = lower value 0.988 | locus YHR079C, strain IRE1, stronger effect = lower value 0.979 | locus YHR094C, strain hxt1, stronger effect = lower value 0.993 | locus YHR129C, strain ARP1, stronger effect = lower value 0.991 | locus YHR142W, strain chs7, stronger effect = lower value 1.03 | locus YHR200W, strain rpn10, stronger effect = lower value 0.989 | locus YIL066C, strain RNR3, stronger effect = lower value 1 | locus YIL073C, strain SPO22, stronger effect = lower value 0.995 | locus YIL125W, strain kgd1, stronger effect = lower value 1 | locus YIR030C, strain dcg1, stronger effect = lower value 0.991 | locus YJL092W, strain hpr5, stronger effect = lower value 1 | locus YJL095W, strain BCK1 (second series), stronger effect = lower value 1.01 | locus YJL095W, strain BCK1, stronger effect = lower value 0.988 and 0.98 | locus YJL115W, strain asf1, stronger effect = lower value 1.02 | locus YJL129C, strain trk1, stronger effect = lower value 1.01 | locus YJL134W, strain LCB3, stronger effect = lower value 0.999 | locus YJL154C, strain vps35, stronger effect = lower value 1.03 | locus YJL164C, strain tpk1, stronger effect = lower value 1.01 | locus YJL166W, strain qcr8, stronger effect = lower value 0.993 | locus YJL168C, strain set2, stronger effect = lower value 0.993 | locus YJL187C, strain SWE1 (second series), stronger effect = lower value 0.993 | locus YJL187C, strain SWE1, stronger effect = lower value 1.02 | locus YJR043C, strain POL32, stronger effect = lower value 1 | locus YJR066W, strain TOR1, stronger effect = lower value 0.929

From PubChem BioAssay AID1159580 (chemical genetic matrix, 2015)
